RecA splice inh = Mtb RecA intein splicing inhibitors, primary screen, biochemical, fluorescence, HTS; cell-free RecA intein splicing; 0.75% of 290,000 active; inhibition, % (no concentration beside the values); in the data active = inhibition above about 30%;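 also: 0% = vehicle wells and 100% = reference inhibitor control wells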
Mtb FBA inh = Mtb FBA enzyme inhibitors, primary screen, biochemical, fluorescence, strain H37Rv; Fructose-bisphosphate aldolase (Mycobacterium tuberculosis (strain ATCC 25618 / H37Rv)), …; purified M. tuberculosis FBA, fluorescence read-out; inhibition, % at 1 µM; 2.3% of 360,000 active; AID 588726, 2011;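 also: 0% = vehicle and 100% = reference inhibitor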
Target sequence (P9WQA3 whole entry, looked up): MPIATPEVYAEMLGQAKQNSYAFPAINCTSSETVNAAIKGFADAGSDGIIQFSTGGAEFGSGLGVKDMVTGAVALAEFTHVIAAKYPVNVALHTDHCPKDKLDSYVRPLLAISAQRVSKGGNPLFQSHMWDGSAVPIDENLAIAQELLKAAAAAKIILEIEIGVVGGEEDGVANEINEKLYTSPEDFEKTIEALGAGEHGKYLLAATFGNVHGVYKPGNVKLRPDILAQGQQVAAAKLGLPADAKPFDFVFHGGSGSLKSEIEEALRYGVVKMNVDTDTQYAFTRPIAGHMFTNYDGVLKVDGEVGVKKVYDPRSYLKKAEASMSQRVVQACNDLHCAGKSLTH
GDH-TPI counter-1 = GDH-TPI coupling enzyme inhibitors, primary screen, artefact control for M. tuberculosis FBA inhibitor project, biochemical, absorbance, full deck; 1.2% of 360,000 active; GDH-TPI coupled enzyme counterscreen, NADH absorbance; inhibition, % at 4.8 µM; AID 588335, 2011; in the data active = inhibition above about 30%;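 also: 0% = DMSO wells and 100% = wells lacking the enzyme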
CCHFV vOTU inh = CCHFV vOTU protease inhibitors, primary screen, biochemical, Pep-AMC substrate, fluorescence; inhibition, % at 11.5 µM; 0.55% of 370,000 active; in the data active = inhibition above about 30%; also: 0% = vehicle wells with enzyme and 100% = no enzyme wells
Mtb FBA inh conf = M. tuberculosis aldolase blockers, biochemical, fluorescence, strain H37Rv, confirmation; shares compounds with Mtb FBA inh; purified M. tuberculosis FBA, fluorescence read-out; inhibition, % at 1 µM; 78% of 5,600 active;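 also: 0% = vehicle wells and 100% = reference inhibitor wells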
GDH-TPI counter-2 = GDH-TPI coupling enzyme inhibitors, artefact control for M. tuberculosis FBA inhibitor project, biochemical, fluorescence, high throughput; 81% of 5,600 active; inhibition, % at 1 µM; AID 652141, 2013; shares compounds with Mtb FBA inh; GDH-TPI coupled enzyme counterscreen; in the data active = inhibition above about 10%
An asterisk follows results filed as active; i = inactive; · = no result given; + = active, no number. Rows were chosen to be rich in hits. Some 4.2% of all compounds tested hit in one or more screens of this group. Rule as the data show it, unless noted: active = inhibition above about 27%; inactive = the rest.

SMILES	RecA splice inh	Mtb FBA inh	GDH-TPI counter-1	CCHFV vOTU inh	Mtb FBA inh conf	GDH-TPI counter-2
CS(=O)(=O)Nc1ccc(C2=NN(C(=O)c3ccco3)C(c3ccc(F)cc3)C2)cc1 (centres undefined)	4	74*	30	12	62*	48*
O=c1c(-c2ccc(O)cc2)coc2c([C@@H]3O[C@H](CO)[C@@H](O)[C@H](O)[C@H]3O)c(O)ccc12	·	23	20	-44	·	·
COc1ccc2oc(C(=O)OCC(=O)N3CC(C)OC(C)C3)c(C)c2c1 (centres undefined)	0	36*	-11	-24	25	23*
CCN(CC)S(=O)(=O)c1cc(NC(=O)CSCc2c(C)noc2C)ccc1C	·	-4	2	-1	·	·
CCC(C)Sc1ccc(-c2nc3cnccn3c2NC2CCCCC2)cc1 (centres undefined)	-80	29*	12	-11	67*	57*
O=C(CNc1ccccc1C(=O)O)c1ccccc1	0	28*	2	-14	34*	32*
COc1ccc(CN(C(=O)c2cc3ccccc3oc2=O)C2CCS(=O)(=O)C2)cc1OC (centres undefined)	13	2	1	0	·	·
CCOc1cc(/C=C2/C(=O)N(c3ccccc3)N=C2C)ccc1OC(=O)c1cccs1	-11	-2	8	·	·	·
Nc1nc(-c2ccccc2)[nH]c(=O)c1N	-15	29*	16	-34	72*	53*
CCOC(=O)[C@]12CCCC=C1N(CCCOC)C(=O)[C@@H]2CC(=O)N1CCCCC1	·	·	·	-5	·	·
CC(=O)OC1CCC2(C)C(COc3ccc4ccc(=O)oc4c3)C(C)(O)CCC2C1(C)C (centres undefined)	9	79*	22	-39	42*	38*
C/C(=N\NC(=O)c1ccc(NS(=O)(=O)c2cccs2)cc1)c1ccc(Cl)cc1	-2	-2	9	-5	·	·
Cc1cc(N2CCOCC2)nc2ccc(NC(=O)C3CCC(C)CC3)cc12 (centres undefined)	-1	9	9	-2	·	·
CCCC1=[N+](CC)CCn2c(C)ccc21	0	-1	31	5	·	·
COc1ccc(-c2coc3cc(O)c(OC)cc3c2=O)cc1	·	44*	34*	-38	84*	54*
O=c1[nH]c(NNC(=S)NC2CCCCC2)nc2c1C1(CCCC1)Cc1ccccc1-2	5	8	10	-5	·	·
CCC(C)NC(=O)c1c(N)n(CCCOC)c2nc3ccccc3nc12 (centres undefined)	i	94*	4	14	+	+
Cc1ccc2[nH]c(C(=O)NCCN3CCCC3)cc2c1	-2	41*	10	-6	76*	63*
Cc1cc(OCC(=O)N2CCC(O)CC2)c2c(C)cc(=O)oc2c1	-2	100*	4	·	142*	105*
COCCCN1C(=O)[C@H](CC(=O)NCc2ccc(OC)c(OC)c2)[C@]2(C(=O)OC)CCCCC=C12	·	·	·	-2	·	·
N#Cc1nnn2c1nc(N)c1c(F)cccc12	-1	32*	3	2	170*	143*
COc1ccc(Nc2nc3cc(-c4ccccc4C)sc3c(=O)n2C)cc1OC	·	1	8	-2	·	·
COc1cc([N+](=O)[O-])ccc1NC(=O)COC(=O)c1c[nH]c(=O)[nH]c1=O	·	-4	9	6	·	·
CCN(CC)C(=O)c1cc2c(=O)n3cccc(C)c3nc2n1C	-14	57*	21	-51	122*	107*
CCO[C@H]1c2c(ccc3ccc(=O)oc23)OC(C)(C)[C@@H]1O	·	59*	20	-25	137*	96*
SMILES	RecA splice inh	Mtb FBA inh	GDH-TPI counter-1	CCHFV vOTU inh	Mtb FBA inh conf	GDH-TPI counter-2
COc1ccccc1-c1nc(C(N)=O)c2[nH]c(=O)n(-c3cccc(C)c3)c2n1	0	48*	29	3	+	195*
CCOc1cccc(C(=O)NC(=S)Nc2ccc(Cl)cc2C(=O)O)c1	-1	6	2	-3	·	·
COc1ccc(CCNC(=O)c2c(N)n(CCN3CCOCC3)c3nc4ccccc4nc23)cc1	-3	21	-1	-8	·	·
Cc1cc(=O)oc2c(C)c(OCC(=O)N(C)C)ccc12	·	37*	20	-2	46*	40*
Cc1cccn2c(=O)c3cc(C(=O)N4CCN(C(=O)c5ccco5)CC4)n(C)c3nc12	-16	81*	26	-89	+	+
O=C(O)c1ccccc1-c1ccccc1C(=O)Nc1ccc2c(c1)oc(=O)c1ccccc12	·	34*	30	-9	2	-3
N#CC1=CN(Cc2ccccc2)C=C(/C=N/Nc2ccccc2)C1	·	1	3	0	·	·
Cc1cc2c(c(N)n1)c(=O)oc1ccccc12	0	40*	18	-15	0	0
CCOc1ccc2oc(C(=O)NCC(C)(C)CN(C)C)c(C)c2c1	0	44*	12	1	116*	86*
COC(=O)c1ccccc1NC(=O)N1CCCC1	-4	28*	4	-18	102*	83*
COC(=O)c1ccc2cc(C)cc(C)c2n1	·	59*	·	-28	12	15*
O=C(NN=C1C2CC3CC(C2)CC1C3)c1ccncc1	-2	-1	4	-10	·	·
CC(=O)NN1C(=O)c2ccccc2NC1c1ccccc1F (centres undefined)	-3	34*	-3	-70	81*	51*
CC(=O)Nc1ccc(C2Nc3ccccc3C(=O)N2C2CCCCC2)cc1 (centres undefined)	1	61*	4	-86	3	2
CCOC(=O)N1CCN(C(=O)c2ccc3nc4ccsc4c(=O)n3c2)CC1	-2	29*	25	-41	4	7
Cc1ccc(-n2c(O)c(C=Nc3ccc4c(c3)OCO4)c3ccccc3c2=O)cc1C	1	2	5	-19	·	·
CCOC(=O)c1oc2cc(O)cc(C)c2c1C	·	26	8	-8	·	·
COc1ccc(NC2c3ccccc3C(=O)N2c2cccnc2)cc1 (centres undefined)	1	-7	10	-8	·	·
CN1CCN(S(=O)(=O)c2cccc(C(=O)NCc3ccc(Cl)cc3)c2)CC1	0	64*	-6	-1	48*	44*
